Assay outcomes as filed in PubChem.
HT1080 IDH1KD tx = kills HT-1080 cells with IDH1 knockdown | HT-1080 IDH1 knockdown viability, ATP luminescence, 48 h | Potency, µM (highest dose often 46.1 µM), for inactives: at the highest dose activity, negative = toxicity, most hits filed as cytotoxic | hit rate 2% among 360,000 | AID 686971;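 further: potency means the concentration at half of the fitted maximal effect; 0% = DMSO wells and -100% = cell-free medium wells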
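After a 2 h attachment period, IDH1KD HT-1080 cells took pin-transferred compound for 48 h at 37 °C; ATP-based luminescence after 10 min room-temperature reagent incubation reported viability.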
IL1B secr inh = inhibitors of inflammasome signaling (IL-1 beta secretion); THP-1 LPS/ATP IL-1B secretion, AlphaLISA, 16 h; hits give low values; activity change, % at 57.5 µM; hit rate 4.7% among 360,000; in the data active means activity change below about -50%; inconclusive means mostly about -30% to -49%
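Secreted IL-1B measured by AlphaLISA bead assay after 16 h compound exposure of THP-1 cells; compounds (final up to 57.5 uM) added 1 h before LPS (250 ng/mL) and ATP (1.25 mM) stimulation; lower signal means less secretion.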
KB-3-1 cytotox = KB-3-1 parental cell cytotoxicity. KB-3-1 viability, CellTiter-Glo ATP luminescence, 72 h. Potency, µM (titrated, usually from 46.1 µM), actives largely listed as cytotoxic. hit rate 1.4% among 400,000. AID 1347075; further: potency means the concentration at half of the fitted maximal effect; nearly all actives have a fitted effect of over 60% in size
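Using CellTiter-Glo luminescence, growth of non-resistant KB-3-1 adenocarcinoma cells is assessed 72 h after pin-tool compound addition at 37 °C. Normalized responses across the concentration series yield fitted curves.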
HT1080NT lethal = kills 2HG-producing HT-1080-NT fibrosarcoma cells; HT-1080-NT fibrosarcoma viability, CellTiter-Glo ATP luminescence, 48 h; Potency, µM (top dose mostly 46.1 µM), for inactives: at the top dose activity, negative = less viability, actives largely listed as cytotoxic; hit rate 1.6% among 360,000;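 further: NT is the 2HG producing partner of a matched IDH1 knockdown line; potency means the concentration at half of the fitted maximal effect; 0% = DMSO-treated cells and -100% = media-only wells without cells; nearly all actives have a fitted effect of over 55% in size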
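Toxicity toward the 2HG-producing NT line was scored as %Activity, normalised to DMSO and no-cell wells, from CellTiter-Glo luminescence after 48 hours' treatment.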
KB-V1 cytotox = KB-V1 MDR subline cytotoxicity; KB-V1 MDR cells viability, CellTiter-Glo, 72 h; Potency, µM (doses to about 46.1 µM), actives largely listed as cytotoxic; hit rate 3.4% among 400,000; AID 1347076; further: potency means the concentration at half of the fitted maximal effect; nearly all actives have a fitted effect of over 60% in size
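KB-V1 cells (P-gp-expressing MDR subline of KB-3-1) in phenol-red-free DMEM with 10% FBS were exposed to library compounds over a concentration series for 72 h at 37 degrees C. Viability read by CellTiter-Glo luminescence; concentration-effect curves fitted after normalization.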
An asterisk follows results filed as active; i = inactive; u = inconclusive; x = not tested or not shown; [ ] = another dose, or the depositor's remark. Rows were chosen to be rich in hits. Some 8.8% of all compounds tested hit in one or more screens of this group. Unless noted, the call rests on the fitted dose curve; in most records, active means well fitted curve in the direction sought with a large enough effect; inconclusive means small, poorly fitted or top-dose-only effect, or another doubt; inactive means no such curve, though single readings can be large; an effect the other way counts as inactive or inconclusive. Unless noted, on the % scale 0 is the no-effect control and ±100 the full control effect.

SMILES	HT1080 IDH1KD tx	IL1B secr inh	KB-3-1 cytotox	HT1080NT lethal	KB-V1 cytotox
COc1ccc(Oc2nc(-c3ccccn3)ncc2OC)cc1	1%	-12	i	-2%	i
COc1ccc(CCNc2nc(-c3ccc(O)cc3)cs2)cc1OC	-10%	-62*	i	-8%	i
Cc1nc(SCc2cccc(F)c2)c2oc3ccccc3c2n1	-6%	39	i	-12%	i
O=c1c(N=Nc2ccc(O)cc2)c(-c2ccccc2)[nH]n1-c1ccc([N+](=O)[O-])cc1	-17%	-22	i	-24%	u
COC(=O)NCc1c(C)nn(-c2ccccc2)c1-n1cccc1	x	x	i	x	i
COc1ccc(OCC(=O)Nc2ccc3c(c2)nc(CCN2CCC(C)CC2)n3C)cc1	5%	-17	i	5%	i
CCOC(=O)[C@]12CCCC=C1N(Cc1cccc3ccccc13)C(=O)[C@H](CC(=O)N1CCOCC1)C2	1%	10	i	-3%	i
OC1(CNCc2cn[nH]c2-c2cc3ccccc3o2)CCCCC1	u	-91*	i	-17%	i
Cc1cc(C)nc(NC(=O)c2c(-c3ccccc3Cl)noc2C)c1	7%	0	i	3%	7.3µM*
COC(=O)[C@@H](Cc1c[nH]c2ccccc12)NC(=O)c1ccc2c(c1)OCO2	-4%	24	i	2%	i
O=C(CC1C(=O)NCCN1Cc1cccc(Oc2ccccc2)c1)NCCc1cnccn1 (stereo unspecified)	-5%	u	i	-6%	i
O=C(Cc1ccc(Cl)cc1)Nc1ccc(N2CCN(C(=O)c3ccco3)CC2)c(Cl)c1	u	-68*	u	u	u
O=c1c2c(nc3c(-c4cccc5ccccc45)c[nH]n13)CCC2	-4%	10	i	-8%	i
COC(=O)/C=C/C(=O)N1CCN(c2ccccc2C)CC1	9%	-108*	i	11%	i
S=C(NCc1ccco1)Nc1ccc(Oc2ccc(Cl)cc2)cc1	u	-91*	i	u	i
CC(C)(C)NC(=O)C(c1ccc(-c2ccccc2)cc1)n1c(=O)c(-c2cc3ccccc3[nH]2)nc2ccccc21 (stereo unspecified)	-16%	91	u	2%	i
O=C1S/C(=C/c2ccc(N3CCOCC3)o2)C(=O)N1Cc1ccc(F)cc1	9%	-22	i	14%	i
CN(C(=O)COC(=O)CNC(=O)CNC(=O)c1ccc(Cl)cc1Cl)c1ccccc1	0%	-143*	i	-1%	i
O=C1CCC(C(=O)Nc2ccccc2N2CCOCC2)=NN1	7%	19	i	-2%	i
COc1ccc(OC)c(C(=O)c2ccc(C(=O)Nc3ccccc3)cc2)c1	-7%	-13	i	-2%	23µM*
CC1Cc2ccccc2N1C(=O)Cn1cnc2ccccc21 (stereo unspecified)	-12%	9	i	-1%	i
CCc1nnc(N/N=C/c2ccccc2Cl)n1N	16µM*	6	i	u	i
C=C(C)C1CC=C(C)/C(=N/NC(=O)C2CC2c2ccccc2)C1 (stereo unspecified)	-2%	-10	i	-1%	i
CC(=O)N1CC(C(=O)Nc2ccc3c(c2)OCO3)Oc2ccccc21 (stereo unspecified)	10%	7	i	-4%	21µM*
CC(C)C(=O)N1CCN(c2ccc(NC(=O)c3cccs3)cc2Cl)CC1	-11%	-83*	i	-16%	i
SMILES	HT1080 IDH1KD tx	IL1B secr inh	KB-3-1 cytotox	HT1080NT lethal	KB-V1 cytotox
Cc1ccc(-c2oc3ccccc3c(=O)c2O)cc1	-26%	77	21µM*	u	u
CC(C)NC(=O)COc1coc(CN2CCN(c3ccccc3)CC2)cc1=O	2%	16	i	4%	i
CCOC(=O)c1oc2ccc(CNC3CCCCC3)c(Cl)c2c1C	-18%[9.24 µM]	-82*	i	11µM*	i
CC(=O)/C(N)=N/Nc1cccc(Cl)c1	0%	1	i	7%	i
COc1ccc(-c2cc(C(F)F)n3ncc(C(=O)n4ccnc4C)c3n2)cc1	u	-21	i	-25%	i
COc1ccc(C(CNC(=O)COc2ccc(-c3ccccc3)cc2)N2CCOCC2)cc1 (stereo unspecified)	u	-61*	u	-27%	i
